Screening data as filed in PubChem BioAssay.
NALP1 inh: NALP1 inflammasome inhibitors in reconstituted yeast, colorimetric, S. cerevisiae, triplicate retest; inhibition, % at 10 µM; AID 2071, 2009; 280,000 tested, 0.61% active; S. cerevisiae NALP1/ASC/caspase-1 growth, X-gal OD620, 72 h; in the data active means inhibition mostly above about 24%, no sharp cut-off; inactive means mostly below about 32%
GRIN3A LBD mod: binders of NR3A ligand-binding domain, primary screen, biophysical, differential scanning fluorimetry, uHTS; NR3A LBD differential scanning fluorimetry, Tm shift; 0% = protein alone, 100% = glycine-bound protein; Tm shift relative to glycine control, % at 25 µM; Glutamate receptor ionotropic, NMDA 3A (GRIN3A) ligand-binding domain; 340,000 tested, 2.5% active;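 active means melting temperature shift of at least 10% of the positive control shift, at one fixed dose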
dFosB act-1: activators of delta FosB homodimer, primary screen, biochemical, fluorescence polarization, TAMRA-CDK5 oligo, single point; purified delta FosB; percent of positive-control signal above neutral wells; activation, % at 25 µM; 340,000 tested, 0.99% active; AID 493131, 2011;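 active means mean activation above about 17%, with every replicate also reaching it, limit read from the data, passing the limit was not always enough; inconclusive means only one of the two conditions met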
Target sequence (P13346 whole entry, looked up): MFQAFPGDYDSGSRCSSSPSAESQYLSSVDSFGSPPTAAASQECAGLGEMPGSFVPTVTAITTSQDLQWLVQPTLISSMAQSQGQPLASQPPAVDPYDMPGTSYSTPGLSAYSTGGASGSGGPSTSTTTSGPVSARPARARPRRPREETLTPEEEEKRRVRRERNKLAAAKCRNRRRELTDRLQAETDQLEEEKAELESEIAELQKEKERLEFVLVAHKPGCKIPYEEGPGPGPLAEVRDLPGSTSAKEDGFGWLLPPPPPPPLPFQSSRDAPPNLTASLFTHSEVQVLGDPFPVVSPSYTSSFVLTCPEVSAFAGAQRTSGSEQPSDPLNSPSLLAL
UBC13 polyUb: UBC13 polyubiquitin chain formation inhibitors, primary screen, biochemical, TR-FRET, uHTS; inhibition, % at 20 µM; 330,000 tested, 0.47% active; AID 485273, 2010; in the data active means inhibition above about 45%, passing the limit was not always enough; inconclusive means no clear call, values can overlap the other calls
Target sequence (P61088 whole entry, looked up): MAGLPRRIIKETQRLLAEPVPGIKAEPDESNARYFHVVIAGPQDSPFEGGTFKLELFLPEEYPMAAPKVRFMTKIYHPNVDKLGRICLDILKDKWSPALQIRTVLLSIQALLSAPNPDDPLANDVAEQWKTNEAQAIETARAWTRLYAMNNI
Yeast superoxide: reduction of superoxide in aged yeast, primary screen, HTS; superoxide response (% of plate mean), % at 10 µM; S. cerevisiae aged cells, superoxide DHE fluorescence; active compounds read low; 330,000 tested, 0.18% active;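 active means superoxide response under a set limit, about three screen SD below normal, cut at about 65% in these data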;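 further: yeast aged for seven days with compound at 30 °C before DHE staining; 100% = average MFI of all compound-treated wells on the plate with controls excluded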
dFosB act-2: activators of mouse delta FosB DNA binding, confirmation, biochemical, fluorescence polarization, TAMRA-CDK5 oligo, cherry-picked samples; shares compounds with dFosB act-1; purified delta FosB; normalised: neutral wells 0, positive control 100; activation, % at 24.9 µM; 2,400 tested, under 10 active; AID 588690, 2011;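 active means highest replicate activation at or above 34% and every replicate reaching that threshold; inconclusive means meets only one of the two criteria; inactive means meets neither criterion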;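 further: higher polarization means more probe DNA bound by delta FosB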
Starred values were filed as active, the others as inactive. Hits are enriched below; roughly 4.3% of the tested compounds scored in any of these assays.

`Cc1cc2oc(C(=O)Nc3nonc3C)c(C)c2cc1C` gave NALP1 inh -2, GRIN3A LBD mod 1, dFosB act-1 20*, UBC13 polyUb -1, Yeast superoxide 85 and dFosB act-2 2.
`Cc1csc(NC(=O)c2cc3c(s2)-c2ccccc2OC3)n1` gave NALP1 inh 20, GRIN3A LBD mod 10*, dFosB act-1 35*, UBC13 polyUb 28, Yeast superoxide 103 and dFosB act-2 -2.
For CCOC(=O)c1c(NC(=O)C2C3C=CC(CC3)C2C(=O)O)sc(C)c1CC (configuration not stated) the results were NALP1 inh 17, GRIN3A LBD mod 0, dFosB act-1 -8, UBC13 polyUb 12 and Yeast superoxide 101.
`CCc1nonc1NC(=O)c1oc2ccc(F)cc2c1C` gave NALP1 inh 2, GRIN3A LBD mod -2, dFosB act-1 35*, UBC13 polyUb -4, Yeast superoxide 112 and dFosB act-2 1.
`COc1cc(C(C)=O)ccc1OCC(=O)OC(C)C(=O)c1ccc(F)cc1` (configuration not stated) gave GRIN3A LBD mod 1, dFosB act-1 -4, UBC13 polyUb 3 and Yeast superoxide 90.
For COc1cc(/C=N/NC(=O)CC#N)ccc1Oc1nc(Cl)ncc1F the results were NALP1 inh 15, GRIN3A LBD mod 0, dFosB act-1 -3, UBC13 polyUb -1 and Yeast superoxide 82.
`CN(C)CCCN1C(=O)c2cccc3cccc(c23)C1=O` gave NALP1 inh 4, GRIN3A LBD mod -1, dFosB act-1 20*, UBC13 polyUb -15, Yeast superoxide 101 and dFosB act-2 3.
COc1cc(C(=O)NCc2ccc(S(N)(=O)=O)cc2)ccc1OCC(=O)Nc1cccc(C(F)(F)F)c1 was read as GRIN3A LBD mod 0, dFosB act-1 17*, UBC13 polyUb -1, Yeast superoxide 112 and dFosB act-2 1.
`CN(C)CCN(C(=O)c1cccc2ccccc12)c1nc2cc3c(cc2s1)OCO3` gave NALP1 inh 23, GRIN3A LBD mod -1, dFosB act-1 41*, UBC13 polyUb 2, Yeast superoxide 86 and dFosB act-2 0.
For CCOC(=O)c1c(CNCCN(CC)CC)n(C)c2cc(Br)c(OC)cc12 the results were NALP1 inh 16, GRIN3A LBD mod -1, dFosB act-1 24*, UBC13 polyUb 14, Yeast superoxide 94 and dFosB act-2 inconclusive.
COc1ccc(C(=O)N/N=C/c2ccc(OC(=O)c3ccccc3)cc2)cc1 was read as NALP1 inh 8, GRIN3A LBD mod 1, dFosB act-1 -6, UBC13 polyUb -8 and Yeast superoxide 98.
For COc1ccc(S(=O)(=O)N2CCC(C(=O)N[C@@H](C)C(=O)NC3CCCC3)CC2)cc1 the results were NALP1 inh -13, GRIN3A LBD mod 2, dFosB act-1 20*, UBC13 polyUb -2, Yeast superoxide 97 and dFosB act-2 5.
O=C(O)c1ccc(-c2nc(-c3ccccc3)c(-c3cccs3)[nH]2)cc1 was read as GRIN3A LBD mod 1, dFosB act-1 2, UBC13 polyUb 14 and Yeast superoxide 103.
For O=C(Nc1ccc(F)cc1)c1cccnc1NCCc1ccccc1 the results were NALP1 inh 32, GRIN3A LBD mod 5, dFosB act-1 -2, UBC13 polyUb 0 and Yeast superoxide 90.
For O=C(Nc1ccccc1)OCCOc1cccc(Br)c1 the results were NALP1 inh 17, GRIN3A LBD mod 4, dFosB act-1 -8, UBC13 polyUb -1 and Yeast superoxide 101.
Screening O=C(NCC1CCCO1)c1onc(CSc2cccc(Cl)c2)c1C(=O)O (configuration not stated) returned NALP1 inh -8, GRIN3A LBD mod 0, dFosB act-1 0 and UBC13 polyUb -7.
For Cc1ccc(NC(=O)c2cc(-c3ccccc3O)n[nH]2)cc1Cl the results were NALP1 inh 6, GRIN3A LBD mod 26*, dFosB act-1 41*, UBC13 polyUb -2, Yeast superoxide 102 and dFosB act-2 -7.
`O=C(CSc1nc2cc(Cl)c(Cl)cc2[nH]1)c1ccc2c(c1)OCO2` gave NALP1 inh 10, GRIN3A LBD mod 17*, dFosB act-1 28*, UBC13 polyUb -6, Yeast superoxide 104 and dFosB act-2 4.
Cc1cc(N2CCN(c3nc(-c4ccc([N+](=O)[O-])cc4)cs3)CC2)c2ccccc2n1 was read as NALP1 inh 25, GRIN3A LBD mod -3, dFosB act-1 26*, UBC13 polyUb 2, Yeast superoxide 94 and dFosB act-2 -2.
`CCOc1ccc2c(c1)c1nc3ccccc3nc1n2C` gave NALP1 inh 7, GRIN3A LBD mod 1, dFosB act-1 -2 and Yeast superoxide 101.
Cc1cc(SCC(=O)Nc2ccc(O)cc2)n2nc(C)c(-c3ccccc3)c2n1 was read as NALP1 inh 0, GRIN3A LBD mod 7, dFosB act-1 4, UBC13 polyUb 30 and Yeast superoxide 109.
`O=C(NC1CCCCC1)c1cc(S(=O)(=O)N2CCN(c3ccccc3)CC2)ccc1Cl` gave GRIN3A LBD mod 1, dFosB act-1 3, UBC13 polyUb -4 and Yeast superoxide 98.
Screening COc1ccc(C(=O)NC(C)c2nnc(SCC(=O)NC3CCCC3)n2C)cc1 (configuration not stated) returned NALP1 inh -8, GRIN3A LBD mod -4, dFosB act-1 0, UBC13 polyUb 4 and Yeast superoxide 101.
CCN(c1ccccc1)S(=O)(=O)c1ccc(C(=O)N(CCCN(C)C)c2nc3cc4c(cc3s2)OCO4)cc1 was read as NALP1 inh 15, GRIN3A LBD mod -3, dFosB act-1 29*, UBC13 polyUb 18, Yeast superoxide 98 and dFosB act-2 -3.
O=C(NCc1ccccc1Cl)c1ccc(NC2=NC3CS(=O)(=O)CC3S2)cc1 (configuration not stated) was read as NALP1 inh 4, GRIN3A LBD mod 4, dFosB act-1 29*, UBC13 polyUb 6, Yeast superoxide 102 and dFosB act-2 4.
Screening COc1ccc(NC(=O)CSc2nnc(-c3ccccc3)n2N)cc1 returned NALP1 inh -58, GRIN3A LBD mod 0, dFosB act-1 4, UBC13 polyUb -7 and Yeast superoxide 104.
Screening COc1cc(-c2ccc3c(=O)c4ccccc4n(C)c3c2)cc(OC)c1OC returned NALP1 inh 28, GRIN3A LBD mod -28, dFosB act-1 35*, UBC13 polyUb 11, Yeast superoxide 96 and dFosB act-2 4.
